Sampled rows, rich in hits. Any-hit rate of the full collection: about 4.6%.
KLK7 zymogen act: activates the human kallikrein-7 zymogen; P49862; purified proKLK7, EDANS-DABCYL substrate fluorescence; 100% is mature enzyme control, 0% vehicle; activation, % at 7 µM; 370,000 compounds, 0.9% hits; AID 652039;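 active means activation above the mean of all tested compounds plus 3 SD, computed per campaign excluding outliers beyond control limits, cut at about 13% in these data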
Target sequence (P49862 whole entry, looked up): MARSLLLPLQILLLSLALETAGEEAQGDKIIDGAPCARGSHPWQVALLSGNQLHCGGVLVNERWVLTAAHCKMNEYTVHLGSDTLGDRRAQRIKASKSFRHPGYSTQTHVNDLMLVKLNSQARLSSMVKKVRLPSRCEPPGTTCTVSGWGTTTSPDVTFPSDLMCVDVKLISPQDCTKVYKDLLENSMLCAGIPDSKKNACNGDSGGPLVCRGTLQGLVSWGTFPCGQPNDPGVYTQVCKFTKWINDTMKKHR
ADAM10 inh: inhibitors of human ADAM10; AID 720582; inhibition, % at 7 µM; recombinant ADAM10, EDANS/DABCYL FRET peptide cleavage, 3 h; O14672; 370,000 compounds, 0.62% hits;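 active means inhibition above a per-campaign cutoff equal to the mean of compounds falling between control-based bounds plus 3 SD, cut at about 20% in these data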;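 further: 0% = DMSO wells while the 100% control is not disclosed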
ADAM17 inh: inhibits human ADAM17. recombinant ADAM17, EDANS/DABCYL FRET peptide cleavage. inhibition, % at 6.95 µM. 370,000 compounds, 0.83% hits;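 active means inhibition above the mean of compounds lying between control limits plus 3 SD, set per campaign, cut at about 8.5% in these data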;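 further: 0% = DMSO-only wells as the low control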
GRIN3A LBD mod: modulates the human NR3A ligand-binding domain; NR3A LBD differential scanning fluorimetry, Tm shift; 0% = protein alone, 100% = glycine-bound protein; Tm shift relative to glycine control, % at 25 µM; 340,000 compounds, 2.5% hits; AID 1259313;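 active means melting temperature shift of at least 10% of the positive control shift, at one fixed dose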
FAS TE block: blocks the thioesterase domain of human fatty acid synthase. recombinant FAS-TE, OMFH fluorogenic substrate, fluorescence endpoint. 360,000 compounds, 0.67% hits. AID 602261. inhibition, % at 15 µM. P49327;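 active means compounds whose normalised, plate-corrected inhibition of enzyme fluorescence in the single-dose primary screen is 50% or more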;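 further: 0% = DMSO with enzyme and 100% = substrate without enzyme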
* marks the source's active call; other numbers are inactive results; i = inactive; nt = not tested or not shown.

SMILES	KLK7 zymogen act	ADAM10 inh	ADAM17 inh	GRIN3A LBD mod	FAS TE block
O=C(c1ccco1)N1CCN(C(=S)Nc2cccc([N+](=O)[O-])c2)CC1	0	-17	-10	-2	3
O=C(OCC(=O)N1CCCc2ccccc21)c1cc(Cl)ccc1O	1	-8	1	2	0
CC(=O)Nc1ccc(S(=O)(=O)Nc2cccc(C(=O)NC(C)(C)C)c2)cc1	-1	8	2	13*	3
O=C(N/N=C/c1cc(Br)cs1)c1c[nH]c2ccccc12	0	-3	0	38*	16
O=C(O)c1ccc(N/N=C/C=C/c2ccc([N+](=O)[O-])o2)cc1	0	4	5	12*	-33
Cc1sc(NC(=O)Cc2ccc3c(c2)OCO3)nc1-c1ccc2c(c1)CCN2C(=O)c1ccc(F)cc1	0	6	2	0	15
Cc1ccc(Nc2nnc(SCC(=O)Nc3ncc(S(=O)(=O)c4ccc([N+](=O)[O-])cc4)s3)s2)cc1	0	-4	-4	16*	0
Cc1ccc(-c2n[nH]c(=S)c3ccccc23)cc1	0	-12	-6	1	0
CCOC(=O)CCc1c(C)c2ccc(O)cc2oc1=O	45*	i	i	1	-8
C=CCNCCCCOc1cccc(Br)c1	0	1	-4	28*	-10
Cc1cccc(C(=O)Nc2ccc(NC(=O)c3cccc(C)c3)cc2)c1	0	-10	-9	nt	-10
COc1ccc(C=NOCC(=O)OCC(=O)Nc2ccc(OC)cc2)cc1	0	-1	-6	42*	-3
Cc1cc(NC(=O)c2ccc(NS(=O)(=O)c3ccccc3)cc2)no1	0	2	1	nt	nt
O=C1c2ccccc2NC(c2ccc(-c3ccc(C(F)(F)F)cc3)o2)N1O (stereo unspecified)	0	-19	-3	23*	3
O=C(O)c1ccccc1Nc1cc(Cl)c2nonc2c1[N+](=O)[O-]	0	-7	-4	1	29
O=C(CSc1nnc(SCc2cccc3ccccc23)s1)c1ccc(F)cc1	0	4	0	nt	nt
O=C(Nc1cccc(Cl)c1)ON1CCCCC1	0	-11	-5	nt	-6
O=S1(=O)c2ccc(Br)cc2OC[C@@H](Cc2ccccc2)N1Cc1cn(Cc2ccccc2)nn1	0	0	-1	nt	nt
Cc1cc(Cl)ccc1NC(=S)N1CCOCC1	-1	-3	0	-5	-6
C=CCn1c(O)c(N=Nc2ccccc2O)c2ccccc21	-1	-1	-2	15*	-10
CC(C)[C@H](NC(=O)C1CC1)C(=O)N1CCC[C@H]1C(=O)NCCc1ccccc1Cl	0	-4	1	nt	nt
CCOC(=O)c1nc(Nc2cc(Cl)ccc2OC)c2ccccc2n1	-1	9	-1	10*	14
O=C(NCCc1c[nH]c2ccccc12)OCc1cn(Cc2cccc(F)c2F)nn1	0	-1	-6	nt	nt
COC(=O)[C@]12C[C@H](CC(=O)N3CCSCC3)C(=O)N(Cc3ccco3)C1=C[C@H](C(C)(C)C)O[C@@H]2C	0	-6	-4	nt	nt
Cc1ccc(NC(=O)[C@@H]2CCCN2S(=O)(=O)c2cccc3cccnc23)c(C)c1	nt	1	0	nt	nt
SMILES	KLK7 zymogen act	ADAM10 inh	ADAM17 inh	GRIN3A LBD mod	FAS TE block
CCN(c1ccc(OC)cc1)S(=O)(=O)N1CCCC(C(=O)NCc2ccccc2Br)C1 (stereo unspecified)	0	12	1	3	16
O=C(OCc1cn(Cc2cc(F)cc(F)c2)nn1)N1CCOCC1	0	-5	-3	nt	nt
CCC(=O)N1CCN(c2nc(CC)nc3sc4c(c23)CCCC4)CC1	0	1	1	1	1
O=C(c1cccc(S(=O)(=O)N2CCCCCC2)c1)N1CCN(c2ccccc2F)CC1	0	11	-1	17*	20
CCOCC(=O)Nc1ccc(S(=O)(=O)NCCc2ccccc2)cc1	1	4	-2	11*	-9
O=S(=O)(CC1NCc2cc(F)ccc21)NCCc1ccccc1 (stereo unspecified)	0	-14	-3	nt	nt
O=C(NC(=S)Nc1ccccc1Br)C1CCCCC1	0	13	4	13*	20
COC(=O)c1ccc(/C=N\NC(=O)c2c(C)nc3ccc(Cl)cn23)cc1	nt	nt	nt	-3	-8
Cc1ccc(-c2nn(-c3ccccc3)cc2/C=C/C(=O)Nc2nccs2)cc1	-116	-13	-4	24*	0
CCCCCCCCN1C(=O)[C@@H](CC(=O)NCCCOC)C[C@@]2(C(=O)OC)C1=C[C@H](C(C)C)O[C@@H]2C1CC1	0	6	3	nt	nt
Cc1ccc(N(CC(=O)O)S(=O)(=O)c2cccc3nonc23)cc1	0	-4	-5	0	-4
N#Cc1cc(-c2ccccc2)oc1/N=C/c1ccccc1O	0	-152	-35	18*	8
CCSc1cc(N2CCCC2)nc(-c2ccc(C)cc2)n1	0	0	4	15*	15
CCN(CC)C(=O)CSc1nnc(-c2ccc(C(C)(C)C)cc2)n1-c1ccc(Cl)cc1	0	9	7	nt	nt
Cc1ccc(CSc2nnc(-c3ccc(NS(=O)(=O)c4ccccc4)cc3)o2)cc1	0	18	9	16*	19
COc1ccc(/C=N/NC(=O)c2ccc3nc[nH]c3c2)cc1	0	-4	-2	15*	-6
CCCCCCCCN1C(=O)[C@@H](CC(=O)N2CCOCC2)C[C@@]2(C(=O)OC)C1=C[C@H](C1CCCC1)O[C@@H]2C	1	12	4	nt	nt
Cc1ccccc1CN1CCNC(=O)C1CC(=O)NCCN1CCCCC1=O (stereo unspecified)	1	-23	-7	11*	-9
O=C(c1cc(-c2cccc(Cl)c2)on1)N1CCN(c2ccc(F)cc2)CC1	-1	-9	2	2	19
O=C(c1cccs1)C1CCN(c2ncnc3sccc23)CC1	nt	4	1	nt	nt
CCOc1ccc2nc(NC(=O)/C=C/c3ccc4c(c3)OCO4)sc2c1	-2	-9	-4	35*	-7
O=C(O)c1cccc(Nc2ccc([N+](=O)[O-])cn2)c1	0	3	2	1	6
COc1cc(C(=O)N/N=C/c2ccc(OC(=O)c3cccc(C)c3)cc2)ccc1O	0	15	0	22*	4
C=Cc1ccc(C(=O)Nc2nnc(-c3cccnc3)s2)cc1	0	-6	0	nt	nt
Nc1nc(CSC(=S)N2CCOCC2)nc(Nc2ccccc2)n1	0	-3	-3	-1	-6
Oc1ccc(N=Nc2ccc3ccccc3c2)cc1	-1	13	5	24*	24
COc1ccc(Cc2n[nH]c(=S)n2NC(=O)Nc2ccc(Cl)c(Cl)c2)cc1	1	16	4	15*	27
CN(Cc1cn(Cc2ccccc2)nn1)S(=O)(=O)c1ccccc1Br	0	-1	-4	nt	nt
Cc1cc2n(n1)C(c1ccco1)Nc1ccccc1-2 (stereo unspecified)	0	-73	-16	-2	9
O=C(NNS(=O)(=O)c1ccc(Br)cc1)NC1CCCCC1	0	4	4	13*	-3
